Rows were chosen to be rich in hits. Some 12% of all compounds tested hit in one or more screens of this group.
Cycloheximide cs: affects cycloheximide protein synthesis inhibition readout, counter-screen; cell reporter, cycloheximide protein synthesis inhibition counterscreen; AID 2314; max response, %; 300,000 compounds, 12% hits; in the data active = max response mostly above about 13%, no sharp cut-off; inactive = mostly below about 14%; also: read at 38.3 µM for the half of the compounds with a filed dose
Shiga inhibitor: Shiga toxin inhibition | 290,000 compounds, 9.2% hits | Vero cells, Shiga toxin protein synthesis inhibition reporter | AID 2315 | inhibition, % at 38.7 µM; in the data active = inhibition mostly above about 28%, no sharp cut-off; inactive = mostly below about 43%
MARV entry inh: blocks Marburg virus binding to or entry into cells. Marburg virus pseudotyped entry inhibition, cell reporter. AID 540276. 300,000 compounds, 1.8% hits. Potency, µM (top dose mostly 37.8 µM), actives largely listed as inhibitors; calls by dose curve; tested in HEK293 cells
LASV entry inh: inhibitors of Lassa virus binding or cell entry; Lassa virus pseudotype entry inhibition, cell reporter; Potency, µM (top dose mostly 37.9 µM), most hits filed as inhibitors; 300,000 compounds, 1.2% hits; AID 540256; calls by dose curve; tested in HEK293 cells; also: nearly all actives have a fitted effect of over 50% in size
Each line names hits and unclear results; the compound was inactive in the other large screens.

CC(C)N(C(=O)Cn1c(=O)oc2ccccc21)c1ccccc1	none (no result: MARV entry inh, LASV entry inh)
CCOc1ccc(Nc2nc(N)nc(CCl)n2)cc1	Cycloheximide cs 42.8, Shiga inhibitor 59.3, MARV entry inh inconclusive, LASV entry inh inconclusive
Cc1ccc(-c2[nH]ncc2C(=O)c2ccc(Br)cc2)c(O)c1	Cycloheximide cs 11, MARV entry inh inconclusive
CCOc1ccc(N(CC(=O)NCCSCc2ccccc2Cl)S(C)(=O)=O)cc1	none (no result: MARV entry inh, LASV entry inh)
CC(C)Oc1ccccc1/C=N/NC(=O)C1CC1	none (no result: Cycloheximide cs, Shiga inhibitor)
O=C(/C(=C(\O)c1ccccc1)c1nc2ccccc2[nH]1)c1ccccc1	MARV entry inh inconclusive, LASV entry inh inconclusive
O=C(COc1ccccc1)OC(C(=O)c1ccccc1)c1ccccc1 (configuration not stated)	none
Cc1nnsc1SCCNC(=O)Nc1ccc(Cl)cc1	Cycloheximide cs 24, Shiga inhibitor 82
COc1cccc(C(=O)c2c[nH]c(C(=O)NCc3cccs3)c2)c1	Cycloheximide cs 16, LASV entry inh inconclusive
CC(=O)c1c(C)[nH]c(C(=O)NCCc2cccc(C)c2)c1C	Cycloheximide cs 45, Shiga inhibitor 80
CCOC(=O)c1cnc2c(C(=O)OC)cccc2c1NCc1cccnc1	none
COc1ccc([N+](=O)[O-])cc1-c1[nH]c(-c2ccc(C(=O)O)cc2)nc1-c1ccccc1	none (no result: MARV entry inh, LASV entry inh)
Cc1cc(C(=O)O)ccc1N=Cc1c(O)ccc2ccccc12	Cycloheximide cs 10, LASV entry inh inconclusive
O=C(CSc1ccccc1)N1CCN(S(=O)(=O)c2cccs2)CC1	Cycloheximide cs 5.9
Cc1ccc(-n2nc3c(=O)n(CCCC(=O)NCc4ccc(C)o4)nc(C)c3c2C)cc1	none (no result: MARV entry inh, LASV entry inh)
CCOC(=O)c1ccc(NC(=O)Nc2ccon2)cc1	Cycloheximide cs 31, Shiga inhibitor 66 (no result: MARV entry inh, LASV entry inh)
CCOc1ccc(NC(=O)Cn2cnc3c(oc4ccccc43)c2=O)cc1	none (no result: Cycloheximide cs, Shiga inhibitor, MARV entry inh)
O=C1CN(CC(=O)N2CCOCC2)c2ccccc2O1	Cycloheximide cs 34, Shiga inhibitor 98 (no result: MARV entry inh, LASV entry inh)
CC1CCCCC1NC(=O)CNC(=O)c1ccco1 (configuration not stated)	MARV entry inh inconclusive (no result: Cycloheximide cs, Shiga inhibitor)
Cc1nnc(SCc2ccccc2Cl)c2cc3occc3n12	none (no result: Cycloheximide cs, Shiga inhibitor, MARV entry inh)
CC(C)Sc1nc2[nH]ncc2c(=O)[nH]1	none
COc1cc(C(=O)NC(C(=O)Nc2cccc(C(C)=O)c2)C(C)C)cc(OC)c1OC (configuration not stated)	none
COc1ccc(/C=C2\N=C(C)OC2=O)cc1OC(C)=O	none (no result: MARV entry inh, LASV entry inh)
COc1ccc(CC(=O)Nc2nc(-c3cc(OC)ccc3OC)cs2)cc1	MARV entry inh inconclusive, LASV entry inh inconclusive
CC(=O)N=C(N)Sc1nc2ccccc2[nH]1	Cycloheximide cs 48, Shiga inhibitor 67
COc1cccc2cc(C(=O)NC(C)c3ccccc3)c(=O)oc12 (configuration not stated)	none
CN1CCc2c(sc3c2C(=O)NC(c2ccccn2)N3)C1 (configuration not stated)	Cycloheximide cs 21
CCc1nonc1NC(=O)c1oc2cc(C)c(C)cc2c1C	Cycloheximide cs 25, MARV entry inh inconclusive, LASV entry inh inconclusive
Cc1nc(CNC(=O)c2ccccc2OC2CCN(S(C)(=O)=O)CC2)cs1	none (no result: MARV entry inh, LASV entry inh)
O=C(CCC1CCCN(C(=O)c2ccc3cc[nH]c3c2)C1)NCc1ccc(F)c(F)c1 (configuration not stated)	Cycloheximide cs 29, Shiga inhibitor 30, MARV entry inh inconclusive, LASV entry inh inconclusive
O=C(Nc1ccccc1C(=O)N1CCCCC1)c1cccs1	none (no result: MARV entry inh, LASV entry inh)
O=C(c1cc2cc(Br)ccc2[nH]1)N1CCC2(CC1)OCCO2	Cycloheximide cs 28 (no result: MARV entry inh, LASV entry inh)
C/C(=N\NC(=S)NC1CCCCC1)c1cccs1	Cycloheximide cs 28, Shiga inhibitor 58, MARV entry inh inconclusive
CCOc1ccc2nc(N3CCCC(C(=O)NCCc4ccc(C)cc4)C3)sc2c1 (configuration not stated)	none (no result: Cycloheximide cs, Shiga inhibitor, LASV entry inh)
C/C(=N/OC(=O)C1CC12CCC2)c1ccc(Br)cc1 (configuration not stated)	Cycloheximide cs 68.1, Shiga inhibitor 155.8
CC1=NN(c2ccccc2)C(=O)/C1=C/c1cc2cc(C)ccc2nc1N1CCCCC1	Cycloheximide cs 23 (no result: MARV entry inh, LASV entry inh)
C=C1C(=O)O[C@@H]2[C@H]3O[C@]3(C)CC/C=C(\C)CC[C@@H]12	MARV entry inh 22µM (no result: Cycloheximide cs, Shiga inhibitor, LASV entry inh)
N=c1c2ccccc2nnn1-c1ccc(C(F)(F)F)cc1	Cycloheximide cs 40, Shiga inhibitor 76
COc1ccccc1CNc1ccc(Br)cn1	Cycloheximide cs 50, Shiga inhibitor 99
CC(=O)NC12CC3CC(C1)CC(C(=O)Nc1nc4ccc(F)cc4s1)(C3)C2	Cycloheximide cs 45.0, Shiga inhibitor 70.7, LASV entry inh inconclusive
COc1cc(C(=O)OC2CSCC2NC(=O)c2ccccc2)cc(OC)c1OC (configuration not stated)	none (no result: MARV entry inh, LASV entry inh)
COc1cccc(C(=O)O/N=C(\N)c2ccccn2)c1OC	none (no result: MARV entry inh, LASV entry inh)
O=c1c(F)cn([C@H]2CCCO2)c(=O)n1Cc1ccccc1Cl	none (no result: Cycloheximide cs, Shiga inhibitor, LASV entry inh)
CCC(=O)N1CCc2cc(-c3csc(NC(=O)c4ccco4)n3)ccc21	Cycloheximide cs 28
Cc1ccc(C)c(C(=O)COc2ccc(C)nc2[N+](=O)[O-])c1	MARV entry inh inconclusive
CCOc1ccc(/C(O)=C2/C(=O)C(=O)N(CC3CCCO3)C2c2ccco2)cc1 (configuration not stated)	Cycloheximide cs 15, Shiga inhibitor 42
CCOC(=O)C(=O)c1csc(NC(=O)CCSc2ccc(C)cc2)n1	none (no result: MARV entry inh, LASV entry inh)
CCc1noc(C)c1C(=O)Nc1ccc(S(=O)(=O)N2CCC(C)CC2)cc1	none (no result: Cycloheximide cs, Shiga inhibitor)
COc1cc(/C=N/NC(=O)C(Cc2c[nH]c3ccccc23)NC(=O)OCc2ccccc2)cc([N+](=O)[O-])c1O (configuration not stated)	LASV entry inh 6.31µM
CCOC(=O)c1cnn(-c2cccc(Cl)c2)c1N	Cycloheximide cs 34, Shiga inhibitor 61, MARV entry inh inconclusive
Cc1cccc(OCCCC(=O)N2CCCc3ccccc32)c1C	Cycloheximide cs 27.8
COc1ccc2nc(NNC(=O)C3COc4ccccc4O3)sc2c1 (configuration not stated)	Cycloheximide cs 13.5, Shiga inhibitor 55.0
COc1ccc(NC(=O)C2(S(=O)(=O)c3ccc(C)cc3)CC2)cc1OC	none
Cc1cc(C(=O)Nc2ccc(F)cc2)c2ccccc2n1	none
O=C(NCc1ccc(Cl)cc1)c1cc(-c2cccs2)on1	none
NS(=O)(=O)c1ccc(NC(=S)Nc2cc(Cl)c(Cl)cc2Cl)cc1	MARV entry inh inconclusive
Cc1ccccc1CC(=O)N(CCN(C)C)CC1CCCN(Cc2ccccc2F)C1 (configuration not stated)	MARV entry inh inconclusive, LASV entry inh inconclusive
CC(OC(=O)C1=COCCO1)C(=O)Nc1ncc(Cl)cc1Cl (configuration not stated)	none (no result: Cycloheximide cs, Shiga inhibitor)
COc1ccc(-n2ncc3c(NCCCN4CCOCC4)ncnc32)cc1	Cycloheximide cs 40.9, Shiga inhibitor 83.4, MARV entry inh inconclusive, LASV entry inh inconclusive
Cc1c(C(=O)Nc2cccc(S(=O)(=O)N3CCOCC3)c2)oc2ccc(Br)cc12	MARV entry inh inconclusive (no result: Cycloheximide cs, Shiga inhibitor)
Cc1ccc(C)c2nc3sc(C(=O)N4CCOCC4)c(N)c3cc12	Cycloheximide cs 27, Shiga inhibitor 58, MARV entry inh inconclusive
Cc1cc2cc(CN(C(=O)C3CC3)C3CCCC3)c3nnnn3c2cc1C	MARV entry inh inconclusive, LASV entry inh inconclusive
CCOC(=O)C1(Cc2cccc(Cl)c2)CCCN(C(=O)CCSC)C1 (configuration not stated)	Cycloheximide cs 22 (no result: MARV entry inh, LASV entry inh)
COc1ccc(NC(=O)CN(C)C(=O)CNC(=O)c2ccc(C)s2)cc1	MARV entry inh inconclusive (no result: Cycloheximide cs, Shiga inhibitor)
O=C(NCc1ccc(F)cc1)C(=O)c1cn(CC(=O)N2CCCC2)c2ccccc12	LASV entry inh inconclusive
Cc1cccnc1NC(=O)Nc1ccc(Cl)cc1	Cycloheximide cs 25 (no result: Shiga inhibitor, MARV entry inh, LASV entry inh)
COc1ccc(OCCCC(=O)NCCc2nc3ccccc3[nH]2)cc1	none
O=C(CCC(=O)Nc1ccc(F)cc1)N/N=C/c1ccccc1O	Cycloheximide cs 24.2, Shiga inhibitor 72.8
CCn1cnc2c(oc3ccccc32)c1=O	Cycloheximide cs 24, LASV entry inh inconclusive

High-throughput results (PubChem BioAssay)
